Where “and” joins values, the source holds several entries; their conditions need not be identical. Identical values can stand only once.

The term inhibition denotes the drop in the measured response relative to a control, in per cent.

Sequence of Apelin receptor (Homo sapiens) (P35414 whole entry, looked up): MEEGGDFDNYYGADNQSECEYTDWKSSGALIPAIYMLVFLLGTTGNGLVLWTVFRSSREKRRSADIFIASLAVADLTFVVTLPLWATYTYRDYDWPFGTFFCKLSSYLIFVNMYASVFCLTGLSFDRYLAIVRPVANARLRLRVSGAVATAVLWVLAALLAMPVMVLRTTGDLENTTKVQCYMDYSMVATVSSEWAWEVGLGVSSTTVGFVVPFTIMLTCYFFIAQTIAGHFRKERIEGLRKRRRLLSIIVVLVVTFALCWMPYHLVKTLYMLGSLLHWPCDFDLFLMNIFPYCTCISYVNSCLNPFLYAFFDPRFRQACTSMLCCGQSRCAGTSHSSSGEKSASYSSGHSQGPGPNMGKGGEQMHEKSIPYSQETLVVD

The experiment concerns the target Apelin receptor (Homo sapiens) (UniProt P35414). The experiment can be described thus: APJ beta-arrestin recruitment blockade alongside CXCR6 – cell-based, DiscoveRx, panel, CHO-K1, counter-screen for CXCR6 antagonist project, SAR follow-up (AID 651598). Particulars: CHO-K1 PathHunter beta-arrestin luminescence, antagonist mode; run 2, at 80 µM (top of the series). In general terms: Arrestin recruitment assays detect the binding of arrestin to an activated receptor.
With `COc1cc(C(=O)NC2CC3CCC(C2)N3CC(=O)Nc2ccccc2)cc(OC)c1OC` (stereo not drawn), the inhibition was -3.64% and 3.22%.
With `COc1cc(C(=O)NC2CC3CCCC(C2)N3CC(=O)Nc2ccccc2)cc(OC)c1OC` (stereo not drawn), the inhibition is 11.6% and 7.3% and -8.97%.
Regarding `COc1cc(C(=O)NC2CCN(CC(=O)Nc3ccccc3)CC2)cc(OC)c1OC`, the inhibition was 4.86%.
